Publication PMC7862700, “An all-to-all approach to the identification of sequence-specific readers for epigenetic DNA modifications on cytosine”

Legend:
Test in all cases: DAPPL (digital affinity profiling via proximity ligation, sequencing); 10 mM Tris-HCl pH 7.5, 50 mM NaCl, 1 mM DTT, 4% glycerol, room temperature, 30 min; GST-TFs on glutathione beads, 16-mer random dsDNA library, 0.1% formaldehyde crosslink after washing; high values mean tight binding
[1] = biological target: T1, FEV (Homo sapiens, UniProt Q99581 1-238); settings: protein: recombinant; tags: N-terminal GST; dsDNA, one strand shown
T1 sequence: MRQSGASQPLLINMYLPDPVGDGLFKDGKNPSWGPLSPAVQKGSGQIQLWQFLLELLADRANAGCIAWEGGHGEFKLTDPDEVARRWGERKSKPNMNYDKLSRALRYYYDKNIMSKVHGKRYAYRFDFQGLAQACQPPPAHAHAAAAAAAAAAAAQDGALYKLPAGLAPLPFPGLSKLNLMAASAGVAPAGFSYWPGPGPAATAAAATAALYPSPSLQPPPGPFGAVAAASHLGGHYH
How it was run: (§1)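 GST fusions of human transcription factors were expressed in yeast and captured with glutathione beads. Once given DNA barcodes and pooled alongside a tag-only sample, they were incubated for 30 min at room temperature with 200 nmole of a random double-stranded 16-mer DNA library in Tris/NaCl/DTT/glycerol buffer, then washed, crosslinked (0.1% formaldehyde), proximity-ligated, PCR-amplified and sequenced on an Illumina NextSeq500. The binding signal of each hexamer is its read frequency for a factor divided by its frequency for the tag-only sample.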

[2] = biological target: ETV5 (Homo sapiens, UniProt P41161 1-510); settings: protein: recombinant; tags: N-terminal GST; dsDNA, one strand shown
How it was run: as §1

[3] = biological target: HSF1 (Homo sapiens, UniProt Q00613 1-529); settings: protein: recombinant; tags: N-terminal GST; chain copies: 3; dsDNA, one strand shown
How it was run: as §1

[4] = biological target: T2, SPIC (Homo sapiens, UniProt Q8N5J4 1-248); settings: protein: recombinant; tags: N-terminal GST; dsDNA, one strand shown
T2 sequence: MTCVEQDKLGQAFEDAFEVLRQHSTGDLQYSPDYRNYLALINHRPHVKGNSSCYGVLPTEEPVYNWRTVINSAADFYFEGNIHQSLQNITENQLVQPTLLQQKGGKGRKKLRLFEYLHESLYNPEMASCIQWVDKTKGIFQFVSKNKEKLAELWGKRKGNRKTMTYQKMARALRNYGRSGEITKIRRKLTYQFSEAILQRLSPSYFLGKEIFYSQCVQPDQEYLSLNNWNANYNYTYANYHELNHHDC
How it was run: as §1

[5] = biological target: ELF4 (Homo sapiens, UniProt Q99607 1-663); settings: protein: recombinant; tags: N-terminal GST; dsDNA, one strand shown
How it was run: as §1

[6] = biological target: T3, ELK4 (Homo sapiens, UniProt P28324-2 1-405); settings: protein: recombinant; tags: N-terminal GST; dsDNA, one strand shown
T3 sequence: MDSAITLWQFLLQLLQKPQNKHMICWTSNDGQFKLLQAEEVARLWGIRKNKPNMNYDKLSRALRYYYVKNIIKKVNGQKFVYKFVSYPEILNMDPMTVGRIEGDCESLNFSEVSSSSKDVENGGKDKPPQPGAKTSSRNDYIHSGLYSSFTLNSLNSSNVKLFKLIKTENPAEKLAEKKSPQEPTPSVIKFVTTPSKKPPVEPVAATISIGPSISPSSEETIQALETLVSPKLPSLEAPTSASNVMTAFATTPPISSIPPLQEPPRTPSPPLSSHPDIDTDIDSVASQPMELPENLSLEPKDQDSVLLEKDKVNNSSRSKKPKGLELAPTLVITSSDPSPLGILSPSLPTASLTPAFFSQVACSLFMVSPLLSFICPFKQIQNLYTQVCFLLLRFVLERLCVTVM
How it was run: as §1

[7] = biological target: T4, ETV2 (Homo sapiens, UniProt O00321 1-342); settings: protein: recombinant; tags: N-terminal GST; dsDNA, one strand shown
T4 sequence: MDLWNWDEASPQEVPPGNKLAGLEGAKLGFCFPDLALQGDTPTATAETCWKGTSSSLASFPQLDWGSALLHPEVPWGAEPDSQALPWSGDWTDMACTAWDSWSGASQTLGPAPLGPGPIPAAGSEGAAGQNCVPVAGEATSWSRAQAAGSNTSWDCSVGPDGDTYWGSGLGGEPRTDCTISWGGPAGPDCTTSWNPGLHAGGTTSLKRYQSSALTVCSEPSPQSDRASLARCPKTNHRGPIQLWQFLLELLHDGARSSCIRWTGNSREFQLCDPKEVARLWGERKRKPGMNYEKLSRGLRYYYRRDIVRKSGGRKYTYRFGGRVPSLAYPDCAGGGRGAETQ
How it was run: as §1

[8] = biological target: T5, ELF3 (Homo sapiens, UniProt P78545 1-371); settings: protein: recombinant; tags: N-terminal GST; dsDNA, one strand shown
T5 sequence: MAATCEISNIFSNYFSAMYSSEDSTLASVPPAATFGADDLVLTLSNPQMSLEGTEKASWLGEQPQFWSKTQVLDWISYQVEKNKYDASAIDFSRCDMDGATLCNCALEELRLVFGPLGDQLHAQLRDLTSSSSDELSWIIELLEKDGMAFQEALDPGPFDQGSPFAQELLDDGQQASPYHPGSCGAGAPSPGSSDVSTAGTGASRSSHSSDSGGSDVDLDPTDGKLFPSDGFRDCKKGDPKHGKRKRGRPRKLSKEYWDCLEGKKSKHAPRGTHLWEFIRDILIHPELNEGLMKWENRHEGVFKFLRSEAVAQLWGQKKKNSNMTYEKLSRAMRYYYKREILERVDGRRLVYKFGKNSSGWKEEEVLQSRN
How it was run: as §1

[9] = biological target: CRX (Homo sapiens, UniProt O43186 1-299); settings: protein: recombinant; tags: N-terminal GST; dsDNA, one strand shown
How it was run: as §1

[10] = biological target: ETV1 (Homo sapiens, UniProt P50549 1-477); settings: protein: recombinant; tags: N-terminal GST; dsDNA, one strand shown
How it was run: as §1

[11] = biological target: T6, ERF (Homo sapiens, UniProt P50548 1-548); settings: protein: recombinant; tags: N-terminal GST; dsDNA, one strand shown
T6 sequence: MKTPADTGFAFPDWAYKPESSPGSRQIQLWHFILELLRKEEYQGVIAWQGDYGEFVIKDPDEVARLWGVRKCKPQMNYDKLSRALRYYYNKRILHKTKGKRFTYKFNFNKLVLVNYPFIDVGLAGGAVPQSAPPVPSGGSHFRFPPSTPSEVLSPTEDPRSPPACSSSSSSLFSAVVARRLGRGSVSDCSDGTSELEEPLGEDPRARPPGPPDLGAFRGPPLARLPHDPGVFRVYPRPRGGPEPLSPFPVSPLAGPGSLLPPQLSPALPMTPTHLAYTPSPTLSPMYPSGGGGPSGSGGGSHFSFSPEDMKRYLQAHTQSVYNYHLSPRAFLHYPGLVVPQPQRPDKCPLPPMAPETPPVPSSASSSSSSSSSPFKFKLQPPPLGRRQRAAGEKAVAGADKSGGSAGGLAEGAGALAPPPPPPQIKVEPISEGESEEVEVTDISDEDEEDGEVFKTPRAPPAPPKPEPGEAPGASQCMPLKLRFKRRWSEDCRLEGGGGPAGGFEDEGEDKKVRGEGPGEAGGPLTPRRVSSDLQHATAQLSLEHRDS
How it was run: as §1

[12] = biological target: T7, ETV3L (Homo sapiens, UniProt Q6ZN32 1-361); settings: protein: recombinant; tags: N-terminal GST; dsDNA, one strand shown
T7 sequence: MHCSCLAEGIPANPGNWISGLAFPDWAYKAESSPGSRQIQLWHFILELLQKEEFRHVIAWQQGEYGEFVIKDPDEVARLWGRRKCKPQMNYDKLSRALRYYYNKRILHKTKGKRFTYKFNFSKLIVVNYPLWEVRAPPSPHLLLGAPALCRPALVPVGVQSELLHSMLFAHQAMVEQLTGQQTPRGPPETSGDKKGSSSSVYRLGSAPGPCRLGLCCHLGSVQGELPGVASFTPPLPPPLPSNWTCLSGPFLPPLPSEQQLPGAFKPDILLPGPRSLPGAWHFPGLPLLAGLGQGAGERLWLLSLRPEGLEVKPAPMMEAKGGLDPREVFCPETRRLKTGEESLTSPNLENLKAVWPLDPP
How it was run: as §1

[13] = biological target: T8, ETS2 (Homo sapiens, UniProt P15036 1-469); settings: protein: recombinant; tags: N-terminal GST; dsDNA, one strand shown
T8 sequence: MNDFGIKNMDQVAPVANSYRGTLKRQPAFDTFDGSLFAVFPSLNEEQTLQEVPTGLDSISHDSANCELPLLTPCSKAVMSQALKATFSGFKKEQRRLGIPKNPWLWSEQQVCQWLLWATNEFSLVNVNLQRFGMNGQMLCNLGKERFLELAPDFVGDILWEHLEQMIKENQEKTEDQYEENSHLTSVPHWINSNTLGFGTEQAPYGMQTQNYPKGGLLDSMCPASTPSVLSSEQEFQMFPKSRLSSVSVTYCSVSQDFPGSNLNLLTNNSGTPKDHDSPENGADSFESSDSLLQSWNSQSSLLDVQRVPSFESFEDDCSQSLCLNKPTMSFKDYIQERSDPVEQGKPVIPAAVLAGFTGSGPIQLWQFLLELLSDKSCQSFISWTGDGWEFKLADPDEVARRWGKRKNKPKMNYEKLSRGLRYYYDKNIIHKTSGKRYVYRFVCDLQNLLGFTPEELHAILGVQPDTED
How it was run: as §1

[14] = biological target: T9, SPDEF (Homo sapiens, UniProt O95238 1-335); settings: protein: recombinant; tags: N-terminal GST; dsDNA, one strand shown
T9 sequence: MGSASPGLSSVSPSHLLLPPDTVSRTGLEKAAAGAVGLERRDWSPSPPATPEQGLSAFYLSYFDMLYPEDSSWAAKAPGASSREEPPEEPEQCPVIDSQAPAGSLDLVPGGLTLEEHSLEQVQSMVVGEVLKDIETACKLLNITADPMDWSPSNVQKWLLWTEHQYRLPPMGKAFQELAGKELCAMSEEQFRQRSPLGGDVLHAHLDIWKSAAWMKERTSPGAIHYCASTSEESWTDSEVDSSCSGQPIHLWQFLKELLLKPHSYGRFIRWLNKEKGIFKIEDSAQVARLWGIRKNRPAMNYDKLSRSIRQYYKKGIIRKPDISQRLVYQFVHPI
How it was run: as §1

[15] = biological target: T10, ETV7 (Homo sapiens, UniProt Q9Y603 1-341); settings: protein: recombinant; tags: N-terminal GST; dsDNA, one strand shown
T10 sequence: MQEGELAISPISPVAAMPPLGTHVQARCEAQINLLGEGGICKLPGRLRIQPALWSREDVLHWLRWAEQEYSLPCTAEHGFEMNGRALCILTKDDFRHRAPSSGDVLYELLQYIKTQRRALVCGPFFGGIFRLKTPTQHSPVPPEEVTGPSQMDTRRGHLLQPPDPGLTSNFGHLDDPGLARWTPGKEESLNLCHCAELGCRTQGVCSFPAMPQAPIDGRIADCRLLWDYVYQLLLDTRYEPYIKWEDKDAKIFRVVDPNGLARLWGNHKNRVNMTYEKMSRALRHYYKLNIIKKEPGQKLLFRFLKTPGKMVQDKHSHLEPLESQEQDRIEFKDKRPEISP
How it was run: as §1

[16] = biological target: T11, ELF5 (Homo sapiens, UniProt Q9UKW6-2 1-255); settings: protein: recombinant; tags: N-terminal GST; dsDNA, one strand shown
T11 sequence: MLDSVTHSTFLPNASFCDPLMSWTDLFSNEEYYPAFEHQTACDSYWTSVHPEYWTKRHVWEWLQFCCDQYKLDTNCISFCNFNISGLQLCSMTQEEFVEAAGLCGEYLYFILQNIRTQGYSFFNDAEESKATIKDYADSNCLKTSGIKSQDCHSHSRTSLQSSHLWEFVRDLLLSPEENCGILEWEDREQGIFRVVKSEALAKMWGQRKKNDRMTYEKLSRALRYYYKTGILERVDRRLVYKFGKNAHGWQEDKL
How it was run: as §1

[17] = biological target: T12, ETV3 (Homo sapiens, UniProt P41162-2 1-143); settings: protein: recombinant; tags: N-terminal GST; dsDNA, one strand shown
T12 sequence: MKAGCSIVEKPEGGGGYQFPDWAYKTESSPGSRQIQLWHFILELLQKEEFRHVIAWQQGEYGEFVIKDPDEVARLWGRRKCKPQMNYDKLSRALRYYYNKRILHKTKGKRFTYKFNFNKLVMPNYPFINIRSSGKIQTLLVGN
How it was run: as §1

[18] = biological target: ETV6 (Homo sapiens, UniProt P41212 1-452); settings: protein: recombinant; tags: N-terminal GST; dsDNA, one strand shown
How it was run: as §1

Sequence of CRX (O43186 whole entry): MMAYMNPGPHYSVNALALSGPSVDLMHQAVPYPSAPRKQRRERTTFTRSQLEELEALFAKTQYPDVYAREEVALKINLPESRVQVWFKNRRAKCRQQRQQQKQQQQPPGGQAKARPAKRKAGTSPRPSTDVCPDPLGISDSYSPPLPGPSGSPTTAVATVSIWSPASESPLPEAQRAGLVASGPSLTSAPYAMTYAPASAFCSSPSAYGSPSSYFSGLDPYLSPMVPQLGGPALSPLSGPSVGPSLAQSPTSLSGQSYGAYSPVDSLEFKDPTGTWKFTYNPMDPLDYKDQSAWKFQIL
Sequence of ETV1 (P50549 whole entry): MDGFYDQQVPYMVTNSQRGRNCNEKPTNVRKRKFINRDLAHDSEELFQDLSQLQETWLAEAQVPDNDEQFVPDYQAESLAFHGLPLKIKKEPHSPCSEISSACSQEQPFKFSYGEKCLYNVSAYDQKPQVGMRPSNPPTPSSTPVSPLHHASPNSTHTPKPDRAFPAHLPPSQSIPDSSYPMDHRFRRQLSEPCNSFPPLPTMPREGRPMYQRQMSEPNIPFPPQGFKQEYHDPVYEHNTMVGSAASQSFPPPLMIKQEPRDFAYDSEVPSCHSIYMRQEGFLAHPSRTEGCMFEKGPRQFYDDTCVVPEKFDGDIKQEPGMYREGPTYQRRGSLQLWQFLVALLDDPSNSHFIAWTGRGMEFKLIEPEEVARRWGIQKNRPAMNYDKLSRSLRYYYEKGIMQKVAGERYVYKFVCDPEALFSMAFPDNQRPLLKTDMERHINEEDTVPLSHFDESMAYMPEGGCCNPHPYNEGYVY
Sequence of ELF4 (Q99607 whole entry): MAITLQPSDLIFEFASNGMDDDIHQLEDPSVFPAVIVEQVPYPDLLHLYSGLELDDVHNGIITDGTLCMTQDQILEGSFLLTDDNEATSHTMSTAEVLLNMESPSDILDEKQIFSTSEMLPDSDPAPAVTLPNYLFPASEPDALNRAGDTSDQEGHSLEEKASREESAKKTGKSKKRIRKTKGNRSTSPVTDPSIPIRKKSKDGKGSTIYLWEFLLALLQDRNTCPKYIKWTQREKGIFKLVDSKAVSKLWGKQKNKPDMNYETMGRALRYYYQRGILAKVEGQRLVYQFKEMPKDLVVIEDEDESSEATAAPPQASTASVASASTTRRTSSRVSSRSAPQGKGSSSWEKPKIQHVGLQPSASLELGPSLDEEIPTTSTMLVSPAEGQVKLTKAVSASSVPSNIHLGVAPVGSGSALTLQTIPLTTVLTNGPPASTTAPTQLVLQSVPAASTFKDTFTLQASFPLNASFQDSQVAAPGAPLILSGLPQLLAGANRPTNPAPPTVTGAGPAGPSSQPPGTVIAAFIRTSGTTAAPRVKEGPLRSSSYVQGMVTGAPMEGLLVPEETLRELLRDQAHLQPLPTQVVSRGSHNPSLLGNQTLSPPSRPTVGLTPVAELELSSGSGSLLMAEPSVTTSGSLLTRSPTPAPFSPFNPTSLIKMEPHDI
Sequence of HSF1 (Q00613 whole entry): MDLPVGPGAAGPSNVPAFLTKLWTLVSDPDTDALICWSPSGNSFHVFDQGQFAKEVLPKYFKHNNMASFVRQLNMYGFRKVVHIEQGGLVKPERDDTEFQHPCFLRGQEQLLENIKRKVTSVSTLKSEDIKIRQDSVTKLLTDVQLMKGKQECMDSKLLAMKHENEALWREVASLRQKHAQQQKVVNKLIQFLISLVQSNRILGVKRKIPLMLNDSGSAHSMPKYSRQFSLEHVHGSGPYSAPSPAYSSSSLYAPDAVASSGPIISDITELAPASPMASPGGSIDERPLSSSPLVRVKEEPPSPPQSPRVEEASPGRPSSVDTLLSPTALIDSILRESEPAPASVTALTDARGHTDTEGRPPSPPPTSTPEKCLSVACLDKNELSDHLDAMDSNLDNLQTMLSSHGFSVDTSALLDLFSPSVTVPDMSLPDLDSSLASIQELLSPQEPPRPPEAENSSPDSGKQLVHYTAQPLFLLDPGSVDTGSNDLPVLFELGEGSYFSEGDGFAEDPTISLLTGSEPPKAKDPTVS
Sequence of ETV5 (P41161 whole entry): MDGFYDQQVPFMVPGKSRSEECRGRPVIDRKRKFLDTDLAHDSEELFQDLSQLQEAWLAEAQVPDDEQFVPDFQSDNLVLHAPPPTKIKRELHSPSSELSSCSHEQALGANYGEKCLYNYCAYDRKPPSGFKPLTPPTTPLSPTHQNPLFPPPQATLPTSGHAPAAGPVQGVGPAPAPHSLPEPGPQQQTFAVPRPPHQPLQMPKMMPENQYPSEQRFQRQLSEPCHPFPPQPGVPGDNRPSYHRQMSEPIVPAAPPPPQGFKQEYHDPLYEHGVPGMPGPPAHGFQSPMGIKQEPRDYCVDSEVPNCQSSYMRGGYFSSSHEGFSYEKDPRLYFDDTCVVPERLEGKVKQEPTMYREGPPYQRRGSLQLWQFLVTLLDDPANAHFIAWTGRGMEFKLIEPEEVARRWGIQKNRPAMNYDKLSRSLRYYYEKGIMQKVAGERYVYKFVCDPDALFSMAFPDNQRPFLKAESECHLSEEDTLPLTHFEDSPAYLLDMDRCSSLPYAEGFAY
Sequence of ETV6 (P41212 whole entry): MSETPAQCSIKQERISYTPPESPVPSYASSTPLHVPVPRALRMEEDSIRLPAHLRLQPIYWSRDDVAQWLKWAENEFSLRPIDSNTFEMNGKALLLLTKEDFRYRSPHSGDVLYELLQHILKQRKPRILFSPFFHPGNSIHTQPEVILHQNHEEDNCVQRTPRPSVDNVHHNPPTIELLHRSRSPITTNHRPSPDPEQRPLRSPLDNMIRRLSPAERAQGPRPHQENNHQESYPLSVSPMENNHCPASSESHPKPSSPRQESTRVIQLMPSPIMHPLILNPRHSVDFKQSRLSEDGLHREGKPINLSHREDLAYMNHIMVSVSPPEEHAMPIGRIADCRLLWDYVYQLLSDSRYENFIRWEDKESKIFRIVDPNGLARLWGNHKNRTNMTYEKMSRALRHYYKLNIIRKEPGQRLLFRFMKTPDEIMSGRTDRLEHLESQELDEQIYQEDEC

TCGCTT
binding signal [1]: 1.2 fold enrichment (6-mer frequency, TF over GST control)
binding signal [2]: 1.38 fold enrichment (6-mer frequency, TF over GST control)
binding signal [3]: 1.11 fold enrichment (6-mer frequency, TF over GST control)
binding signal [4]: 1.08 fold enrichment (6-mer frequency, TF over GST control)
binding signal [5]: 1.24 fold enrichment (6-mer frequency, TF over GST control)
binding signal [6]: 1.21 fold enrichment (6-mer frequency, TF over GST control)
binding signal [7]: 1.05 fold enrichment (6-mer frequency, TF over GST control)
binding signal [8]: 1.18 fold enrichment (6-mer frequency, TF over GST control)
binding signal [9]: 1.15 fold enrichment (6-mer frequency, TF over GST control)
binding signal [10]: 1.24 fold enrichment (6-mer frequency, TF over GST control)
binding signal [11]: 1.21 fold enrichment (6-mer frequency, TF over GST control)
binding signal [12]: 1.24 fold enrichment (6-mer frequency, TF over GST control)
binding signal [13]: 1.34 fold enrichment (6-mer frequency, TF over GST control)
binding signal [14]: 1.18 fold enrichment (6-mer frequency, TF over GST control)
binding signal [15]: 1.29 fold enrichment (6-mer frequency, TF over GST control)
binding signal [16]: 1.21 fold enrichment (6-mer frequency, TF over GST control)
binding signal [17]: 1.24 fold enrichment (6-mer frequency, TF over GST control)
binding signal [18]: 1.22 fold enrichment (6-mer frequency, TF over GST control)
